Bioassay records: PubChem BioAssay, several laboratories
MBD2 DNA inh: MBD2-methylated oligo binding inhibition; inhibition, % at 4.4 µM; AID 686964; TR-FRET, MBD2 binding to methylated oligonucleotide; 0.31% of 370,000 active; in the data active = inhibition above about 13%
Neddyl block: cullin neddylation inhibition | P61081+Q13564 | TR-FRET cullin neddylation, biochemical | calls only at 25 µM | 0.58% of 360,000 active | AID 651699; in the data active = inhibition above about 36%
UHRF1 MBD2 ctr: UHRF1 methyl-DNA binding inhibition | AID 687016 | 0.75% of 370,000 active | UHRF1 binding to methylated oligo, TR-FRET | inhibition, % at 4.4 µM | Q96T88; in the data active = inhibition above about 21%;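 note: UHRF1 SRA domain binding a hemimethylated CpG hairpin DNA probe; 0% = median of test compound wells and 100% = reference inhibitor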
proKLK7 act: proKLK7 (human) activation, primary screen | P49862 | purified proKLK7, EDANS-DABCYL substrate fluorescence; 100% is mature enzyme control, 0% vehicle | activation, % at 7 µM | 0.9% of 370,000 active;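 active = activation above the mean of all tested compounds plus 3 SD, computed per campaign excluding outliers beyond control limits, cut at about 13% in these data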
Target sequence (P49862 whole entry, looked up): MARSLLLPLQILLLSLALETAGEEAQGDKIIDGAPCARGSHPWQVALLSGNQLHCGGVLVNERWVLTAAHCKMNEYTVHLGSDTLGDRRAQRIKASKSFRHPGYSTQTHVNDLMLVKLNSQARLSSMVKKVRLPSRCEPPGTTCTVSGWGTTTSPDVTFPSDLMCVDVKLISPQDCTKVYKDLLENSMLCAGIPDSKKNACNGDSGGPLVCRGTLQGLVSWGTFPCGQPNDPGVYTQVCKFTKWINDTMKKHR
LEDGF integ inh: blocks HIV-1 LEDGF/p75-dependent DNA integration | TR-FRET IN-LEDGF/p75 DNA integration, Eu/Cy5 | inhibition, % at 3.7 µM | 0.64% of 370,000 active | AID 743269;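 active = inhibition above the screen-wide mean plus 3 SD, cut at about 13% in these data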;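 note: signal is the Cy5 over europium emission ratio at 671 and 618 nm; 0% = plate median of compound wells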
Rin1 Abl inh: blocks binding of human Rin1 to Abl. P00519+Q13671. TR-FRET Rin1/Abl binding, biochemical. inhibition, % at 7.35 µM. 0.4% of 360,000 active. AID 588664; in the data active = inhibition above about 5%, passing the limit was not always enough
Neddyl conf: cullin neddylation inhibition, confirmation; AID 652217; shares compounds with Neddyl block; TR-FRET cullin neddylation biochemical assay; 13% of 1,800 active; calls only at 25 µM; in the data active = inhibition above about 40%;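 note: neddylation substrate is the cullin 1 ring ligase complex with SKP2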
Numbers without * were called inactive; i = inactive; x = no result given; + = active, no number. Hits are enriched below; roughly 3.1% of the tested compounds scored in any of these assays.

SMILES	MBD2 DNA inh	Neddyl block	UHRF1 MBD2 ctr	proKLK7 act	LEDGF integ inh	Rin1 Abl inh	Neddyl conf
N=c1c(C(=O)NCc2ccco2)cc2c(=O)n3ccccc3nc2n1Cc1ccccc1	-0.4	x	-1.4	0.5	3.8	-5.7	x
Cc1nc(N2CCN(C(=O)c3ccco3)CC2)c(C#N)c2c1CCCC2	2.2	+	-2.7	-1.2	1.0	-0.3	i
S=C(c1ccc2c(c1)OCO2)N1CCOCC1	3.2	i	-0.2	0.8	-2.3	-2.5	x
CC(=O)Nc1cnc(-c2ccccc2C(F)(F)F)cn1	6.5	i	1.7	0.6	-1.4	-0.4	x
COc1ccc(-c2cc(-c3ccco3)[nH]c(=O)c2C#N)cc1	-1.6	+	-5.8	-0.5	-0.9	-3.7	i
Nc1c(C(=O)Nc2ccccc2)c2nc3ccccc3nc2n1CCCN1CCOCC1	-4.4	+	-4.1	-8.3	-1.4	-0.8	+
CC(=O)Nc1nonc1-c1nc2ccccc2n1CCC#N	2.5	+	1.1	0.3	-0.7	-1.3	i
COc1cccc(C(=O)O/N=C/c2ccc(Sc3ccc(C)cc3)nc2)c1	-2.0	i	-0.2	0.4	2.6	-3.7	x
O=C1OCc2nc3cc4c(cc3c(-c3ccc(F)cc3)c21)OCO4	0.2	+	4.4	0.0	2.3	-1.5	i
COCCCn1c(SCC(=O)NCc2ccccc2)nc2ccccc2c1=O	0.6	i	0.1	-0.4	4.6	0.1	x
Nc1nc(Br)c2c(F)cccc2c1-c1ccc(F)cc1	5.0	+	6.7	4.8	-4.0	-2.2	i
COc1ccc(-c2nn(-c3ccccc3)cc2CO)cc1OC	-6.6	+	-1.1	-0.6	-0.4	1.1	i
O=C(NN1C(=O)c2ccc3c4c(ccc(c24)C1=O)CC3)c1ccc(Br)cc1	1.7	+	1.0	1.1	1.4	2.9	i
Cc1cc(NC(=O)C(C)SCC(=O)Nc2cc(C(F)(F)F)ccc2N2CCOCC2)no1 (stereo not drawn)	-0.7	i	0.1	0.0	0.5	3.9	x
Cc1nn(-c2ccccc2)c2c1P(=O)(O)/C(=C1\N(C)c3ccccc3C1(C)C)C=N2	-2.5	+	-0.6	-3.0	-0.6	2.9	i
CN(Cc1ccccc1)C(=O)c1[nH]cnc1C(=O)Nc1ccccc1	0.3	i	0.5	0.3	1.5	0.6	x
Cc1ccc(-n2c(SCc3ccc(Cl)c(Cl)c3)nnc2-c2ccc(C(C)(C)C)cc2)cc1	-5.6	x	0.0	-0.5	-3.6	x	x
COc1cc2ccccc2cc1C(=O)O	-4.9	i	4.6	0.5	-4.0	3.3	x
COCCn1c(=O)[nH]c2cc(C(=O)OC)ccc2c1=O	-1.3	+	1.4	-15.6	-0.8	0.7	i
CN(C)CCCN1C(=O)c2cccc3cccc(c23)C1=O	-2.2	i	-4.7	2.4	4.8	-6.9	x
O=C(c1ccc(F)cc1)c1cc2ccc(O)cc2oc1=O	-3.2	i	-2.3	-0.9	-0.3	0.6	x
Cc1cc(N2CCN(C)CC2)nc2ccc(NC(=S)N3CCN(c4ccc(F)cc4)CC3)cc12	5.0	i	-1.2	6.7	-0.9	-4.7	x
COCCCNC(=S)N/N=C/c1cccc(OC)c1O	0.6	+	8.4	-22.2	-2.3	-2.0	x
COC(=O)[C@]12C[C@H](CC(=O)NCC34CC5CC(CC(C5)C3)C4)C(=O)N(Cc3ccc(Cl)cc3Cl)C1=C[C@H](C(C)C)O[C@@H]2C1CC1	-2.3	x	2.9	0.2	4.3	x	x
CCCC#Cc1ccc2c(c1)COc1c3ccccc3nn1-2	-2.8	i	-4.8	0.3	-0.6	-1.2	x
CC1(C)Nc2ccccc2C(=O)N1NC(=O)c1ccccc1	-1.0	+	-2.0	1.8	4.9	0.2	i
Cc1ccc2c(c1)c1c3n2CCN(C(=O)C2CC2)C3CCC1 (stereo not drawn)	-3.8	+	-2.8	1.6	3.0	-2.1	i
N#Cc1cccnc1N1CCN(C(=O)c2ccco2)CC1	-2.5	+	0.9	1.8	-2.2	-4.0	i
